# Laboratory results reported in PubChem BioAssay (Tox21).
# Several values for one entry are separate records, joined by “and”; a condition that tells them apart may be missing. Equal entries are not always repeated. Results filed as inconclusive are left out. Some structures have more than one record in an assay (separate samples or runs), and their calls can disagree. Activity calls are given as the source filed them. The call rests on the fitted dose curve; in most records, active means well fitted curve in the direction sought with a large enough effect in the repeat runs; inconclusive means weak or mixed curves; inactive means no such curve, though single readings can be large; an effect the other way counts as inactive or inconclusive.
# Test: qHTS assay for identifying genotoxic compounds that show differential cytotoxicity against isogenic chicken DT40 cell lines with known DNA damage response pathways - Rev3 mutant cell line (AID 743014); further: nearly all actives have a fitted effect of over 55% in size
# Conditions: chicken DT40 Rev3-/- viability, CellTiter-Glo, 40 h; series mostly up to 68.4 µM
# Potency means the concentration at half of the fitted maximal effect.
row,SMILES,Potency
1,CSc1cnc(C)cn1,inactive
2,CCC(N)(CO)CO,inactive
3,CCCC1O[C@@H]2C[C@H]3[C@@H]4CCC5=CC(=O)C=C[C@]5(C)[C@H]4[C@@H](O)C[C@]3(C)[C@]2(C(=O)CO)O1 (stereo partly specified),inactive and 48.6 µM (active)
4,Clc1ccccc1C(c1ccccc1)(c1ccccc1)n1ccnc1,10.1 µM (active) and 15.4 µM (active)
5,CC(C)(C)C(=O)OCOC(=O)C1N2C(=O)CC2S(=O)(=O)C1(C)C (stereo unspecified),inactive
6,C1CCCC1,inactive
7,Cc1c(C)c2c(c(C)c1OC(=O)CCC(=O)O)CC[C@@](C)(CCC[C@H](C)CCC[C@H](C)CCCC(C)C)O2,inactive
8,O=[N+]([O-])c1cc(Cl)c(Cl)c(Cl)c1Cl,inactive
9,CC(NN)c1ccccc1 (stereo unspecified),inactive
10,CCCCCCCCNC(C)C(O)c1ccc(SC(C)C)cc1 (stereo unspecified),1.68 µM (active)
11,Oc1cccc2cc3cccc(O)c3c(O)c12,inactive
12,COc1ccc(C(=O)/C(Br)=C\C(=O)O)cc1,inactive and 6.11 µM (active)
13,CC(C)c1ccc2c(c1)CC[C@H]1[C@](C)(CN)CCC[C@]21C,6.11 µM (active)
14,C[C@H](CCC(=O)O)[C@H]1CC[C@H]2[C@@H]3CC[C@@H]4C[C@H](O)CC[C@]4(C)[C@H]3CC[C@]12C,inactive
15,On1ccccc1=S,0.215 µM (active)
16,Cc1cc(C2CCCCC2)n(O)c(=O)c1,1.14 µM (active)
17,COc1cc(/C=C/C(=O)O[C@H]2CC[C@]34C[C@]35CC[C@]3(C)[C@@H]([C@H](C)CCC=C(C)C)CC[C@@]3(C)[C@@H]5CC[C@H]4C2(C)C)ccc1O,inactive
18,Cc1ccc(-n2nc(C(C)(C)C)cc2NC(=O)Nc2ccc(OCCN3CCOCC3)c3ccccc23)cc1,26.6 µM (active)
19,CCOC(=O)/C=C(C)/C=C/C=C(C)/C=C/c1c(C)cc(OC)c(C)c1C,2.37 µM (active)
20,COc1cccc(N)c1,inactive
21,Cn1cc(C(=O)[C@@H]2CCc3nc[nH]c3C2)c2ccccc21,inactive
22,O=C(OCC(COC(=O)c1ccccc1)(COC(=O)c1ccccc1)COC(=O)c1ccccc1)c1ccccc1,inactive
23,CN(C)c1ccc(SC#N)cc1,30.6 µM (active)
24,CC(=O)OCC(C)OC(C)=O (stereo unspecified),inactive
25,CCc1cc(SCc2sc(-c3ccc(C(F)(F)F)cc3)nc2CN2CCN(c3ccc(OC)cc3)CC2)ccc1OCC(=O)O,61.1 µM (active)
26,C=CC(=O)OCCn1c(=O)n(CCOC(=O)C=C)c(=O)n(CCOC(=O)C=C)c1=O,2.43 µM (active)
27,CCCCCCCCCCCCCCCS(=O)(=O)Oc1ccccc1,inactive

# Test: qHTS assay for identifying genotoxic compounds that show differential cytotoxicity against isogenic chicken DT40 cell lines with known DNA damage response pathways - Rad54/Ku70 mutant cell line (AID 743015); further: nearly all actives have a fitted effect of over 60% in size
# Conditions: DT40 Rad54/Ku70 mutant viability, CellTiter-Glo, 40 h; series mostly up to 66.8 µM
row,SMILES,Potency
1,CNc1ccc(O)cc1,10.8 µM (active)
2,CCCCCCCCCCCC[N+](C)(C)CCCCCCCCCCCC,4.33 µM (active)
3,CC(=O)S[C@@H]1CC2=CC(=O)CC[C@]2(C)[C@H]2CC[C@@]3(C)[C@@H](CC[C@@]34CCC(=O)O4)[C@H]12,8.41 µM (active) and 6.11 µM (active)
4,O=C(OC[C@H]1O[C@@H](OC(=O)c2cc(O)c(O)c(OC(=O)c3cc(O)c(O)c(O)c3)c2)[C@H](OC(=O)c2cc(O)c(O)c(OC(=O)c3cc(O)c(O)c(O)c3)c2)[C@@H](OC(=O)c2cc(O)c(O)c(OC(=O)c3cc(O)c(O)c(O)c3)c2)[C@@H]1OC(=O)c1cc(O)c(O)c(OC(=O)c2cc(O)c(O)c(O)c2)c1)c1cc(O)c(O)c(OC(=O)c2cc(O)c(O)c(O)c2)c1,11.9 µM (active)
5,CO[Si](CCCNc1ccccc1)(OC)OC,8.63 µM (active)
6,S=c1[nH]c2ccccc2s1,29.8 µM (active) and 64 µM (active)
7,Cc1cccc(S(=O)(=O)O)c1C,inactive
8,O=[N+]([O-])c1cc([N+](=O)[O-])c2ccc(S(=O)(=O)O)cc2c1O,inactive
9,CCOC(=O)O[C@H](C)OC(=O)c1ccc2c(c1)cc(C(=O)NC1CCN(C(C)C)CC1)n2Cc1cc(-c2ccc(Cl)s2)on1,11.4 µM (active)
10,CCCCCCCCCCCCCCCC[N+](C)(C)CCN(Cc1ccc(OC)cc1)c1ncccn1,2.27 µM (active)
11,O=C(Oc1cccc2cccnc12)c1ccccc1,6.68 µM (active)
12,OCCN(CCO)c1nc(N2CCCCC2)c2nc(N(CCO)CCO)nc(N3CCCCC3)c2n1,10.6 µM (active)
13,CSc1cnc(C)cn1,inactive
14,CCC(N)(CO)CO,inactive
15,CCCC1O[C@@H]2C[C@H]3[C@@H]4CCC5=CC(=O)C=C[C@]5(C)[C@H]4[C@@H](O)C[C@]3(C)[C@]2(C(=O)CO)O1 (stereo partly specified),inactive and 68.7 µM (active) and 54.5 µM (active)
16,Clc1ccccc1C(c1ccccc1)(c1ccccc1)n1ccnc1,8.04 µM (active) and 3.44 µM (active)
17,CC(C)(C)C(=O)OCOC(=O)C1N2C(=O)CC2S(=O)(=O)C1(C)C (stereo unspecified),inactive
18,C1CCCC1,inactive
19,Cc1c(C)c2c(c(C)c1OC(=O)CCC(=O)O)CC[C@@](C)(CCC[C@H](C)CCC[C@H](C)CCCC(C)C)O2,inactive
20,O=[N+]([O-])c1cc(Cl)c(Cl)c(Cl)c1Cl,inactive

row,SMILES,Potency
1,CC(NN)c1ccccc1 (stereo unspecified),inactive
2,CCCCCCCCNC(C)C(O)c1ccc(SC(C)C)cc1 (stereo unspecified),1.68 µM (active)
3,Oc1cccc2cc3cccc(O)c3c(O)c12,inactive
4,COc1ccc(C(=O)/C(Br)=C\C(=O)O)cc1,6.11 µM (active)
5,CC(C)c1ccc2c(c1)CC[C@H]1[C@](C)(CN)CCC[C@]21C,5.45 µM (active)
6,C[C@H](CCC(=O)O)[C@H]1CC[C@H]2[C@@H]3CC[C@@H]4C[C@H](O)CC[C@]4(C)[C@H]3CC[C@]12C,inactive
7,On1ccccc1=S,0.215 µM (active)
8,Cc1cc(C2CCCCC2)n(O)c(=O)c1,2.54 µM (active)
9,COc1cc(/C=C/C(=O)O[C@H]2CC[C@]34C[C@]35CC[C@]3(C)[C@@H]([C@H](C)CCC=C(C)C)CC[C@@]3(C)[C@@H]5CC[C@H]4C2(C)C)ccc1O,inactive
10,Cc1ccc(-n2nc(C(C)(C)C)cc2NC(=O)Nc2ccc(OCCN3CCOCC3)c3ccccc23)cc1,26.6 µM (active)
11,CCOC(=O)/C=C(C)/C=C/C=C(C)/C=C/c1c(C)cc(OC)c(C)c1C,6.68 µM (active)
12,COc1cccc(N)c1,inactive
13,Cn1cc(C(=O)[C@@H]2CCc3nc[nH]c3C2)c2ccccc21,inactive
14,O=C(OCC(COC(=O)c1ccccc1)(COC(=O)c1ccccc1)COC(=O)c1ccccc1)c1ccccc1,inactive
15,CN(C)c1ccc(SC#N)cc1,38.6 µM (active)
16,CC(=O)OCC(C)OC(C)=O (stereo unspecified),inactive
17,CCc1cc(SCc2sc(-c3ccc(C(F)(F)F)cc3)nc2CN2CCN(c3ccc(OC)cc3)CC2)ccc1OCC(=O)O,30.6 µM (active)
18,C=CC(=O)OCCn1c(=O)n(CCOC(=O)C=C)c(=O)n(CCOC(=O)C=C)c1=O,2.43 µM (active)
19,CCCCCCCCCCCCCCCS(=O)(=O)Oc1ccccc1,inactive
